RORgamma inh – ROR gamma (mouse) transcription inhibition; P51450; Drosophila S2 Gal4-RORgamma UAS-luciferase reporter, 20 h; Potency, µM (titrated, usually from 53.6 µM), for inactives: top-dose activity change, negative = inhibition, usual class: inhibitors; 310,000 tested, 5.4% active; AID 2551; note: nearly all actives have a fitted effect of over 60% in size
Target sequence (P51450 whole entry, looked up, the tested form may be a part): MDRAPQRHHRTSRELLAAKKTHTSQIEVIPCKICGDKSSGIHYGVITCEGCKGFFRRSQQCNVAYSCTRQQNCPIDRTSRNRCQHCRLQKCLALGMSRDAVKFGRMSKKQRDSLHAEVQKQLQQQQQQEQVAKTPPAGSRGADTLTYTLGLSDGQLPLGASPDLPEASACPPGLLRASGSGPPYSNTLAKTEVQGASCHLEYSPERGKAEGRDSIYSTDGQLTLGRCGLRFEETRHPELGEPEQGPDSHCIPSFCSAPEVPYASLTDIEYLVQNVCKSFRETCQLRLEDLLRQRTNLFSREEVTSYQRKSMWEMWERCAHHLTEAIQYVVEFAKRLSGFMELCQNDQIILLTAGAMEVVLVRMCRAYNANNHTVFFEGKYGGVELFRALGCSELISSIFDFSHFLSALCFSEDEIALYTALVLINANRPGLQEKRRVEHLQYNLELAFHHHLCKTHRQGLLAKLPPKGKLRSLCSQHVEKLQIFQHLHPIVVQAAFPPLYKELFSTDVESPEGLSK
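ROR gamma transcriptional activity was tracked as Gal4-UAS luciferase output in stably transfected Drosophila Schneider cells, with compound added 1 hr before 700 uM copper sulfate induction and a 20 hr ambient-temperature incubation.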
Luc counter – counter-screen: inhibitors of Kinase-Glo firefly luciferase; Kinase-Glo luciferase, ATP luminescence, 8 min; Potency, µM (doses to about 38.3 µM), without a hit: top-dose activity change, negative = inhibition, hits mostly inhibitors; 200,000 tested, 0.28% active; AID 1379; note: nearly all actives have a fitted effect of over 60% in size
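Compound is pinned into ATP-containing buffer (10 uM ATP, imidazole pH 7.2, 7 mM MgCl2). Kinase-Glo luciferase reagent is then added. Light output is recorded following an 8-min room-temperature incubation.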
Gal4-VP16 FLuc – inhibits Gal4-VP16 luciferase reporter, ROR gamma counter-screen; Potency, µM (top dose mostly 53.6 µM), for inactives: at the highest dose activity, negative = inhibition, actives largely listed as inhibitors; Drosophila S2 Gal4-VP16 UAS-luciferase, luminescence, 20 h; 310,000 tested, 3.5% active; AID 2546;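 note: Gal4-VP16 expression switched on by copper sulfate through the metallothionein promoter; nearly all actives have a fitted effect of over 50% in size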
The depositor's hits bear a star; ? = inconclusive; · = no result shown; ! = not confirmed by another sample; [ ] = remark or other dose. Rows were chosen to be rich in hits. Some 6.4% of all compounds tested hit in one or more screens of this group. Calls come from the whole dose curve; as a rule, active = well fitted curve in the direction sought with a large enough effect; inconclusive = small, poorly fitted or top-dose-only effect, or another doubt; inactive = no such curve, though single readings can be large; an effect the other way counts as inactive or inconclusive. % is set by controls: 0 for no effect and ±100 for the full control effect; potency is the fitted concentration of half-maximal effect.

SMILES	RORgamma inh	Luc counter	Gal4-VP16 FLuc
CC(C)(C)c1cc(C(=O)N/N=C/c2ccccc2O)n(-c2ccccc2)n1	0.63µM*	0%	1.1µM*
CC1=CC(=O)C=C(C)C1=NOc1ccccc1[N+](=O)[O-]	10µM*	-2%	?
CCn1c(Cc2ccccc2)n[nH]c1=S	?	·	-25%
Cc1ccc(/C=N/Nc2nc3ccccc3s2)o1	8.9µM*	-5%	10µM*
COc1ccccc1NC(=S)Nc1ccccc1F	?	3%	?
C=C[C@@]1(C)CC[C@H]2C(=CC[C@@H]3[C@]2(C)CCC[C@@]3(C)C(=O)O)C1	-68%	·	0%
Cc1cc(C(F)(F)F)nn1CC(=O)NCc1cccs1	10%	-1%	5%
NC(=S)c1c(Cl)cc(C(F)(F)F)cc1Cl	-30%	·	-5%
Cc1ccc(C(=O)NCC(=O)NCC(=O)OCc2ccc(F)cc2)cc1	21%	0%	4%
C=C1C(=O)OC2C[C@@]3(C)CCCC(=C)[C@@H]3CC12 (some centres not stated)	?	2%	-29%
COCCNc1nc(C)cc(-c2cc(C(=O)NCc3ccccc3)on2)n1	-7%	·	1%
NC(=O)C1CC(=O)N(CCc2ccc(F)cc2)C1 (configuration not stated)	15%	·	-3%
O=C(Nc1nc2c(Cl)cccc2s1)C1CC1	38%	·	-3%
Cc1ccsc1/C=N/NC(=O)Nc1ccccc1	41%	-3%	?
CCOc1ccccc1NC(=O)Nc1ccc(Cl)cc1	?	-11%	?
Nc1nnc(CC(=O)N/N=C/c2ccccc2OCc2ccccc2F)s1	14%	·	0%
Cc1cccc(NC(=O)c2cc(C)nc3ccccc23)c1	4%	·	4%
CSc1nc2nc3c(cc2c(=O)n1-c1ccc(C)cc1)COC(C)(C)C3	29%	·	-10%
CC(Oc1ccccc1)C(=O)N1CCN=C1SCc1ccccc1F (configuration not stated)	34%	·	-4%
COc1cc(-c2c(C#N)c(N)nc3[nH]c(=S)[nH]c(=O)c23)ccc1O	7%	·	-2%
O=C(CCCn1c(=S)[nH]c2ccsc2c1=O)Nc1ccc2c(c1)OCCO2	11µM*	-1%	?
Cc1ccc(C)c(NC(=S)NCCSc2ccc(Cl)cc2)c1	2.5µM*	7%	5µM*
COc1ccc(C(=O)N2CCN(c3ccccc3)CC2)cc1S(=O)(=O)N1CCOCC1	5%	·	0%
Cc1cccnc1Nc1nc(-c2ccc(O)c(O)c2)cs1	-111%	-3%	7.1µM*
CC(C)N(Cc1nccn1C)C(=O)c1cc(COc2ccc3ncccc3c2)on1	-67%	1%	?
SMILES	RORgamma inh	Luc counter	Gal4-VP16 FLuc
O=C(Oc1ccc2ccccc2c1)C1CCC1	33%	·	-4%
CC(C)Oc1cccc(C(=O)NC(=S)Nc2ccccc2)c1	?	1%	5µM*
O=C1c2cccc3c([N+](=O)[O-])ccc(c23)C(=O)N1c1nccs1	5.6µM*	-4%	5µM*
O=S(=O)(NCc1ccncc1)c1ccc(Br)s1	-39%	2%	1.8µM*
Cc1ccc(C(=O)NNC(=O)CCC(=O)NCc2ccccc2)cc1Br	-21%	·	-7%
COc1cccc(N2CCN(c3ccc4nnc(CCC(=O)N5CCC(C)CC5)n4n3)CC2)c1	0%	·	3%
CC(=O)NC(NC(=S)Nc1ccc(S(N)(=O)=O)cc1)C(Cl)(Cl)Cl (configuration not stated)	0%	·	-1%
C/C(=N\NC(=O)c1cc2ccccc2cc1O)c1ccccn1	0.2µM*	·	0.13µM*
COc1ccccc1OCc1nc2ccccc2[nH]1	?	-10%	-10%
CC(C)Cn1c(-c2ccco2)nc2c(c(=O)c3ccccc3n2C)c1=O	7%	-3%	-19%
O=C(N/N=C/c1ccc(C(F)(F)F)cc1)c1ccc(O)cc1	1.8µM*	-10%	4.5µM*
O=C(CCN1C(=O)/C(=C\c2cccs2)SC1=S)Nc1ccc(C(=O)O)cc1	-4%	·	-11%
Cc1cc(C)c2nc(NC(=O)c3ccco3)sc2c1	4.5µM*	·	10µM*
CCOC(=O)c1sc(NC(=S)NC(=O)c2ccc(OC)cc2)nc1C	6.3µM*	·	5µM*
CCOC(=O)C1(Cc2cccc(OC)c2)CCN(Cc2ccc(C)s2)CC1	-5%	·	-15%
CN(C)c1ccc(-c2n[nH]c(=S)n2-c2ccccc2)cc1	2.2µM*	-2%	?
COc1ccc(C(=O)NCCn2cc(SCC(=O)NCC3CCCO3)c3ccccc32)cc1 (configuration not stated)	15%	·	-1%
Cc1cccc(NC(=O)CCCN2C(=S)NC(C)(C)CC2C)c1C (configuration not stated)	11µM*	3%	-24%
COc1cccc(/C=N/NC(=O)c2ccc3nc[nH]c3c2)c1O	-25%	·	-11%
COc1ccc(C=O)cc1CSc1ccccn1	-3%	·	4%
Clc1ccc(/C=N/NC(=Nc2ccccc2)c2ccccn2)c(Cl)c1	13µM*	-3%	?
NC(CC(=O)Nc1ccc(Oc2cc(F)c(F)cc2Br)cc1)C(=O)O (configuration not stated)	16%	·	0%
O=C(NC1CCCCC1)NC1C2CC3CC(C2)CC1C3 (configuration not stated)	11%	·	10%
CN(C1CCCCC1)S(=O)(=O)c1cccc(C#N)c1	4%	-1%	10%
COc1cc(/C=C2\CCCc3c2nc2ccccc2c3C(=O)O)cc(Br)c1O	3%	·	-2%
SMILES	RORgamma inh	Luc counter	Gal4-VP16 FLuc
Cc1cc(C)c(OCC(=O)Nc2nnc(-c3ccco3)o2)c(C)c1	13µM*	-2%	?
COc1ccc(N2C(=O)CC(Sc3nc4ccccc4s3)C2=O)cc1OC (configuration not stated)	6.3µM*	-3%	5.6µM*
CCn1cc(Cl)c(C(=O)NNC(=O)CCn2ccc([N+](=O)[O-])n2)n1	0%	·	2%
CC(Sc1nnc(-c2ccccc2)c(-c2ccccc2)n1)C(=O)N1CCc2ccccc21 (configuration not stated)	2.2µM*	·	11µM*
CN1CCN(C(=S)NC(=O)c2cccc([N+](=O)[O-])c2)CC1	1µM*	·	1.3µM*
Cc1ccc2nc(-c3ccc(N)cc3)sc2c1	4.5µM*	·	10µM*
CCCCNC(=O)Nc1nc2ccc(CC)cc2s1	-32%	0%	14%
Cc1ccc2nc(NC(=O)c3cccs3)sc2c1	?	-21%	-30%
NC(=S)N=Nc1c(O)n(CCCl)c2ccc(Cl)cc12	0.79µM*	1%	3.5µM*
COc1ccc(-c2nnc3n2N=C(c2ccccc2OC)CS3)cc1OC	42%	·	?
COc1ccc(CCC(=O)OCC(=O)Nc2ccccc2OC(F)F)cc1OC	-18%	6%	-8%
C=CCn1c(O)c(N=NC(=O)OCC)c2ccccc21	5%	1%	?
Cc1cccc(NC(=S)N2CCC(NC(=O)C3CCCCC3)CC2)c1	-3%	·	-5%

Screens: PubChem BioAssay, National Center for Advancing Translational Sciences (NCATS)
